In the library only some 5.1% were active in any assay of this set; here they are far more common.
S1P4 ag: human S1P4 receptor agonism. O95977. S1P4-expressing cell line, agonist reporter assay. activation, % at 4.98 µM. 220,000 compounds, 0.35% hits; in the data active means activation above about 11%;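 further: 0% = DMSO vehicle and 100% = reference agonist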
ROMK primary: modulates human ROMK potassium channel activity; P48048; Tet-inducible ROMK, thallium flux fluorescence; actives lie on both sides; B-score at 10 µM; 130,000 compounds, 2% hits;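 active means signal ratio slope over the read window, or its plate-corrected B-score, at least 3 SD from the plate mean, either direction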;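 further: B-score of the F/F0 ratio slope over 7 to 12 s after thallium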
Cl transport mod: modulates chloride dependent transport by human KCC2. KCC2 cells, thallium flux FluoZin-2 fluorescence. B-score of Tl+ flux slope (higher = more flux/activation; lower = inhibition) at 10 µM. 190,000 compounds, 2.2% hits. AID 1456;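 active means thallium flux slope and its plate-corrected score both differing from the plate sample mean at a set confidence after two filtering rounds, in either direction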;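 further: slope of fluorescence scaled to starting intensity during 10 to 20 s after thallium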
RAM network inh: inhibitors of the yeast RAM network; inhibition, % at 50 µM; S. cerevisiae dse1pr::URA3 reporter, 5-FOA growth OD615, 2 d; analog-sensitive cbk1-as2 kinase mutant strain; 190,000 compounds, 1.8% hits;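 active means inhibition above a set limit, 3 SD over mean compound inhibition, cut at about 8.4% in these data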;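 further: 0% = DMSO-only wells with no growth and 100% = 10 µM 1-NA-PP1 full growth; inhibition rescues growth on 5-FOA so higher OD means more RAM inhibition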
S1P4 antagonist: blocks the human S1P4 receptor | S1P4-expressing cells, antagonist mode, reporter read-out | inhibition, % at 4.98 µM | 220,000 compounds, 0.26% hits | AID 1510; in the data active means inhibition above about 29%;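 further: 0% = wells stimulated with agonist and 100% = vehicle wells without agonist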
S1P3 antagonist: antagonists of human S1P3 receptor | Q99500 | CHO S1P3 NFAT-BLA reporter, FRET fluorescence, antagonist mode | inhibition, % at 4.98 µM | 170,000 compounds, 0.27% hits;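 active means inhibition above the plate cutoff, the mean inhibition of test wells on that plate plus 3 SD, cut at about 28% in these data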;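 further: cells challenged with S1P at its EC80 of 0.8 µM; blue over green emission ratio from cleaved BLA substrate after 4 h stimulation; 0% = S1P-stimulated wells and 100% = unstimulated DMSO-only wells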
Target sequence (Q99500 whole entry, looked up): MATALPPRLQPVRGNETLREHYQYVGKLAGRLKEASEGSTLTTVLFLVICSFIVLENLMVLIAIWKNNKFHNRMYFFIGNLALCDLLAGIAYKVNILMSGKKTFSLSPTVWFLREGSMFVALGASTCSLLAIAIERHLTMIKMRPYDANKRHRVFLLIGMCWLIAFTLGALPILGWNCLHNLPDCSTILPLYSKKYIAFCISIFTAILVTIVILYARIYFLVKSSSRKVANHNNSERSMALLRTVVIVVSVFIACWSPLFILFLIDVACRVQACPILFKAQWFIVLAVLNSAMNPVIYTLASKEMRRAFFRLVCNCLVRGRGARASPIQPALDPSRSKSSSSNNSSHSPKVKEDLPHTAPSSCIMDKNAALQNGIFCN
S1P4 ag conf: human S1P4 agonism, confirmation. shares compounds with S1P4 ag. activation, % at 4.98 µM. 740 compounds, 7% hits. S1P4 agonist cell-based reporter assay. AID 1523; in the data active means activation above about 12%;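 further: 0% = vehicle and 100% = full reference agonist response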
S1P1 ag: human S1P1 agonism as S1P4 agonist counter-screen. shares compounds with S1P4 ag. S1P1 agonist cell-based assay, activation. activation, % at 4.98 µM. 740 compounds, 4% hits. AID 1563; in the data active means activation above about 21%;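 further: 0% = vehicle wells and 100% = reference agonist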
Target sequence (P21453 whole entry, looked up): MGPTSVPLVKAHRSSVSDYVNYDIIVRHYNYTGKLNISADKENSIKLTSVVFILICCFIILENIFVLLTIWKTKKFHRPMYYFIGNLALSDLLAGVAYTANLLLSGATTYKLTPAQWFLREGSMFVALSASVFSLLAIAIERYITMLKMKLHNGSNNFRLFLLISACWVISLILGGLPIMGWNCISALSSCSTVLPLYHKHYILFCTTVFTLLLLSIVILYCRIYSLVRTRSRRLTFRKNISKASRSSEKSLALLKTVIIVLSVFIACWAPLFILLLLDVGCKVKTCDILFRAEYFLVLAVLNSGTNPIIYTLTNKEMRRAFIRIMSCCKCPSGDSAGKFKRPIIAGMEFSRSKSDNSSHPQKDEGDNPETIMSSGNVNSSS
S1P4 antag cf: confirmation of human S1P4 receptor antagonists; shares compounds with S1P4 antagonist; S1P4-expressing cell line, antagonist mode, reporter read-out; inhibition, % at 4.98 µM; 520 compounds, 71% hits; AID 1524; in the data active means inhibition above about 30%
S1P1 antag: blocks human S1P1, counter-screen for S1P4 antagonists | 520 compounds, 37% hits | cell-based S1P1 antagonist counterscreen, inhibition | shares compounds with S1P4 antagonist | inhibition, % at 4.98 µM; in the data active means inhibition above about 40%;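 further: receptor stimulated with S1P near its EC80; 0% = agonist stimulated wells and 100% = vehicle only wells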
ROMK hit retest: retested hit modulating human ROMK potassium channel | shares compounds with ROMK primary | 3,000 compounds, 54% hits | normalized thallium flux (F/F0 slope) at 10 µM | ROMK thallium flux, fluorescence ratio; hits give low values;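 active means Flux at 10 µM at least 3 SD below or above vehicle control mean in one or both replicates; inconclusive means no clear call, values can overlap the other calls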
* = called active by the depositor; ? = inconclusive; / = no result given.

SMILES | S1P4 ag | ROMK primary | Cl transport mod | RAM network inh | S1P4 antagonist | S1P3 antagonist | ROMK hit retest | others
O=C1CN=C(c2ccccc2)c2ccccc2N1Cc1ccc(C(F)(F)F)cc1 | -1.4 | / | / | 1.6 | -13.6 | / | /
NP(=O)(OCC(F)(F)F)Oc1ccccc1 (stereo not drawn) | 0.1 | / | / | / | -8.9 | / | /
CCCCCc1nc2c(c(=O)c3ccccc3n2C)c(=O)n1C1CCCCCC1 | 0.8 | / | -1.2 | 2.3 | -12.9 | -4.3 | 0.0529*
CCC(C)N1C(=O)/C(=C/c2ccc3c(c2)CCN3CCCCl)C(=O)NC1=S (stereo not drawn) | 2.9 | -0.568 | -0.569 | 5.9 | -18.6 | 1.5 | /
C[C@@H]1O[C@@H](O[C@H]2C[C@@H](O)[C@]3(CO)[C@H]4[C@H](O)C[C@]5(C)[C@@H](C6=CC(=O)OC6)CC[C@]5(O)[C@@H]4CC[C@]3(O)C2)[C@H](O)[C@H](O)[C@H]1O | -2.8 | / | 0.456 | 2.5 | 32.5* | -16.4 | / | S1P4 antag cf=58.5*;S1P1 antag=3.8
COc1ccc(CCC(C)NCCc2ccccc2)cc1 (stereo not drawn) | -3.7 | -3.89* | 0.693 | 2.0 | 7.5 | / | 0.0619*
COCCCNC(=O)c1c(NC(=O)c2ccccc2Cl)n(Cc2ccccc2)c2nc3ccccc3nc12 | 11.9* | / | 0.015 | 4.0 | -8.6 | / | / | S1P4 ag conf=-0.1;S1P1 ag=1.7
C[C@H]1O[C@@H](O[C@H]2[C@@H](O)C[C@H](O[C@H]3[C@@H](O)C[C@H](O[C@H]4CC[C@@]5(C)[C@H](CC[C@@H]6[C@@H]5CC[C@]5(C)[C@@H](C7=CC(=O)OC7)CC[C@]65O)C4)O[C@@H]3C)O[C@@H]2C)C[C@H](O)[C@@H]1O | -0.6 | / | -0.00577 | -0.7 | 8.8 | -30.5 | /
OC1(c2ccc(F)cc2)CC2CCC(C1)N2Cc1nnnn1C1CCCCC1 (stereo not drawn) | -0.2 | -4.8* | / | 0.4 | -4.9 | 17.0 | 0.0566*
CCCCn1c(N)c(C(=O)NCCN2CCOCC2)c2nc3ccccc3nc21 | 0.6 | -0.446 | -0.208 | -0.8 | -4.4 | -19.1 | /
CCOC(=O)c1c(-n2c(C)cc(C=C3C(=O)NC(=O)NC3=O)c2C)sc2c1CCCC2 | 12.3* | -4.66* | 0.55 | 5.3 | 0.5 | / | ? | S1P4 ag conf=28.9*;S1P1 ag=3.0
Cc1cccc(N2C(=O)NC(=O)/C(=C/c3cc4c(cc3[N+](=O)[O-])OCO4)C2=O)c1 | 1.0 | -2.8* | -0.0243 | 0.1 | 8.6 | 0.4 | 0.0561*
O=C(C1CC(c2ccccc2O)=NO1)N1CCC2(CC1)OCCO2 (stereo not drawn) | -5.4 | -0.44 | 0.0629 | 1.2 | -6.8 | / | /
CCCCCSc1cc(O)c(C(CNC)C(C)C)cc1OC (stereo not drawn) | 0.3 | -3.2* | 2 | 1.7 | 6.6 | -1.9 | 0.0575*
CN1C(=O)c2ccccc2NC(=O)[C@]12O[C@@H]2c1ccccc1 | 2.8 | / | -0.443 | -1.1 | -13.8 | -7.3 | /
CC(C)CCNC(=O)c1c(N)n(CC2CCCO2)c2nc3ccccc3nc12 (stereo not drawn) | 11.5* | -0.748 | 0.123 | 1.3 | -4.0 | / | / | S1P4 ag conf=5.3;S1P1 ag=11.5
C=CCn1c(O)c(C(C)=O)c(=O)[nH]c1=O (tested in a mixture with another compound) | 0.2 | / | 0.948 | / | 9.2 | -7.8 | /
O=C1NC(=O)C2(Cc3ccccc3N3CCCC32)C(=O)N1c1cccc(Cl)c1 (stereo not drawn) | 0.8 | / | 0.343 | 1.2 | -23.7 | -8.9 | /
O=c1[nH]c(=O)n(Cc2ccccc2)c(O)c1/C=C1\C=Nc2ccccc21 | -1.1 | 0.895 | -0.284 | 8.0 | 17.2 | 8.3 | /
CN(C)C(=O)Nc1cccc(OC(=O)N(C)C)c1 | -2.1 | / | / | 1.4 | -22.6 | 6.1 | 0.0878
O=c1[nH]c(=O)n(CC2CCCO2)c(O)c1/C=C1\C=Nc2ccccc21 (stereo not drawn) | 1.6 | 0.0808 | -1.46 | 2.0 | 0.7 | 4.0 | 0.0585*
COCCNC(=O)c1c(NC(=O)c2ccco2)n(Cc2ccccc2)c2nc3ccccc3nc12 | 0.2 | -1.52 | / | 3.1 | -20.1 | -51.9 | /
c1ccc2c(c1)CC1CNCc3cccc(c31)S2 (stereo not drawn) | 2.4 | -2.79* | 2.39 | 0.8 | 13.2 | 16.3 | 0.0538*
S=C1CN=C(c2ccccc2Cl)c2cc(Cl)ccc2N1 | 26.8* | -0.0333 | 5.84* | 0.9 | -0.1 | / | / | S1P4 ag conf=-2.3;S1P1 ag=-4.7
CCC1CCCCN1CC(=O)c1ccc(OC(F)F)cc1 (stereo not drawn) | 7.6 | / | 0.0356 | -0.1 | -0.9 | 0.8 | /
SMILES | S1P4 ag | ROMK primary | Cl transport mod | RAM network inh | S1P4 antagonist | S1P3 antagonist | ROMK hit retest | others
CC(=O)NC1CC2CCCC(C1)N2 (stereo not drawn) | 25.4* | 0.00789 | 0.973 | -0.7 | -11.0 | -17.3 | / | S1P4 ag conf=-2.2;S1P1 ag=4.8
Cc1ccc(CN2C(=O)NC(=O)C3(Cc4c(nc5ccccn5c4=O)N4CCCCCC43)C2=O)cc1 (stereo not drawn) | 1.6 | -2.93* | -1.98 | 4.1 | -8.4 | -2.0 | 0.0643*
CNC(=O)O/N=C/c1nn(C(=O)C(C)(C)C)cc1Br | 0.9 | / | / | / | -6.0 | -8.7 | /
CCCCn1c(O)c(/C(C)=N/NC(=O)Nc2ccccc2)c(=O)[nH]c1=O | 0.1 | / | 0.618 | / | 2.5 | 7.0 | /
Cc1oc(-c2ccccc2Cl)nc1CN1C(=O)CN=C(c2ccccc2)c2ccccc21 | -0.7 | -2.76* | -1.29 | -0.7 | 7.2 | -15.7 | 0.0576*
COC(=O)C1=CO[C@@H](C)[C@@H]2CN3CC[C@]4(C(=O)Nc5ccccc54)[C@@H]3C[C@H]12 | 0.3 | 0.698 | 0.618 | 1.9 | 6.4 | -14.2 | /
COc1ccc(CCNC2CCCCC2)cc1 | 1.2 | -0.472 | -0.79 | -0.8 | -7.8 | -13.0 | /
COC(=O)C[C@]1(C(=O)OC)CN(C#N)N(c2ccc(Cl)cc2)C12c1ccccc1-c1ccccc12 | -0.8 | / | 0.896 | 5.9 | 55.4* | / | / | S1P4 antag cf=120.1*;S1P1 antag=87.5*
O=c1[nH]sc2cc(F)ccc12 | -0.8 | -7.58* | 1.64 | 1.0 | 30.7* | -6.3 | 0.054* | S1P4 antag cf=90.7*;S1P1 antag=45.8*
CCCCCc1nc2ccccc2c(=O)n1-c1ccccc1[N+](=O)[O-] | 1.4 | -0.203 | 0.706 | 4.6 | -29.6 | -0.6 | /
